This is an account of results in PubChem BioAssay (EPA / NIEHS).

Several values for one entry are separate records, joined by “and”; a condition that tells them apart may be missing. Equal entries are not always repeated. Records with an inconclusive call do not appear. Activity calls are given as the source filed them. Rule for the calls: active = hit-call score of the fitted dose curve at least 0.9, where 1 is the maximum; inconclusive = response in the unintended direction; inactive = score below 0.9.

Sequence of Cellular tumor antigen p53 (Homo sapiens) (P04637 whole entry, looked up): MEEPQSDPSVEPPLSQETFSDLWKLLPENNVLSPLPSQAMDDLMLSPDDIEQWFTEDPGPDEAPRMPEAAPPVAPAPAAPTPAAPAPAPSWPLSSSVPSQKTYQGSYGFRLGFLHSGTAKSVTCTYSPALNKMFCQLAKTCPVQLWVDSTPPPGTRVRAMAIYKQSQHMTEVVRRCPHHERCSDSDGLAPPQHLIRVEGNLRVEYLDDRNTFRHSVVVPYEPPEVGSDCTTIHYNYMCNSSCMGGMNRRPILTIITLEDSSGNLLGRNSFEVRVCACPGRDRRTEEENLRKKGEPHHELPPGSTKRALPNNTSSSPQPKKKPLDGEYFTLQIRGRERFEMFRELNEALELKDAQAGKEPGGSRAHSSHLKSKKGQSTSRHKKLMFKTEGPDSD

The assay concerns the target Cellular tumor antigen p53 (Homo sapiens) (UniProt P04637). As to the kind of experiment: TOX21_p53_BLA_p2_ratio: Tox21 HCT-116 p53 Agonism Beta-lactamase Assay, Ratio, Phase 2 (AID 2283592). The procedure, abridged:
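HCT116 p53-bla; 4000 cells/well; 5 h pre-incubation; cpd in DMSO, 217-fold dilution; 16 h 37C/5% CO2; CCF4-AM 2 h RT; Ex 405, Em 460/530 ratio; DMSO = baseline; positive fitting direction.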
`CCC(Cc1c(I)cc(I)c(N)c1I)C(=O)O` (centres undefined): the outcome was inactive.
Same read-out and setting: the entry for `CCCCOC(=O)[C@H](C)O` is “inactive”.
The same measure, in the same setting: the entry for `CC(=O)CCC(C)C` is “inactive”.
As for `O=C1C=CC(=O)N1c1ccccc1`, the half-maximal activity concentration (AC50) was 80.4 µM (active).
For the compound `CC(C)OC=O`, the outcome was inactive.
The same measure, in the same setting: in the case of `Cc1ccc(O)c(-n2nc3ccccc3n2)c1` it was “inactive”.
Still for that read-out and setting: in the case of `CC(C)Nc1ccc(NC(C)C)c2c1C(=O)c1ccccc1C2=O` it was “inactive”; in that of `CCOC(=O)C1CC(=O)C(=C(O)C2CC2)C(=O)C1` (centres undefined), “inactive”; in that of `CCCCC(CC)COC(=O)c1ccc(N(C)C)cc1` (centres undefined), “inactive”.
Consider `OCC1CCCO1` (centres undefined), for which the outcome was inactive.
On the same count and under the same terms, the entry for `F[Si-2](F)(F)(F)(F)F` is “inactive”.
Regarding `CCN=C1C=CC(=C(c2ccc(N(CC)CC)cc2)c2ccc(N(CC)CC)cc2)c2ccccc21`, the AC50 is 0.559 µM (active).
Regarding `C[C@]12CC[C@H]3C(=CCc4cc(O)ccc43)[C@@H]1CCC2=O`, the outcome was inactive.
Turning to `CCCCCCCC/C=C\CCCCCCCC(=O)N(C)CC(=O)O`, the AC50 is 51.5 µM (active).
For `CCc1cc(Cc2cc(CC)c(N)c(CC)c2)cc(CC)c1N`, the outcome was inactive.
On the same count and under the same terms, the entry for `O=C(c1ccccc1)c1ccc(O)cc1O` is “inactive”.
Take `CCN=c1cc2oc3cc(NCC)c(C)cc3c(-c3ccccc3C(=O)OCC)c-2cc1C`: the AC50 is 16 µM (active) and 6.62 µM (active).
Take `Cc1ccc([N+](=O)[O-])c(C)c1`: the outcome was inactive.
Consider `CCCCOC(=O)C(C)O` (centres undefined), for which the result was inactive.
